# Screening data as filed in PubChem BioAssay.
# Most compounds without a hit are left out; they make up all but 3% or so of the library.
# PP5 primary = blocks human protein phosphatase 5 activity | AID 1987 | purified PP5c, OMFP substrate fluorescence | P53041 | hit rate 0.18% among 320,000 | inhibition, % at 6.7 µM;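 active = inhibition above the campaign's mean inhibition across all tested compounds plus 3 SD, cut at about 9.5% in these data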;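 note: 0% = DMSO only and 100% = 100 µM cantharidin control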
# Target sequence (P53041 whole entry, looked up): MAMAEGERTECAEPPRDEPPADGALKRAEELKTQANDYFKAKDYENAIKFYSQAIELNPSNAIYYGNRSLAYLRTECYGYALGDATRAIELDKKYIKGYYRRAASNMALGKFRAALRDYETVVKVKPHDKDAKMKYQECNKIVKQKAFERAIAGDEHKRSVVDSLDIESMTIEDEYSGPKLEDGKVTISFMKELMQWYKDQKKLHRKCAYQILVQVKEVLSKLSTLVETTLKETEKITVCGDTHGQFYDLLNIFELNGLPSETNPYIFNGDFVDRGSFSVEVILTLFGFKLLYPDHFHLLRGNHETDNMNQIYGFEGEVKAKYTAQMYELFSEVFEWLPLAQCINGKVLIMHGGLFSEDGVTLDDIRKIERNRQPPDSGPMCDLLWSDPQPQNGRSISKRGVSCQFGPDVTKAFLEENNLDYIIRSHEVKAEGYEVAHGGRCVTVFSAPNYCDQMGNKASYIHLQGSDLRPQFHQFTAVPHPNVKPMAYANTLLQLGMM
# CTSL1 counter = cathepsin L1 inhibition, PFM18AAP counter-screen; recombinant F. hepatica cathepsin L1, Z-Leu-Arg-MCA fluorescence; inhibition, % at 5.96 µM; hit rate 0.49% among 300,000;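 active = inhibition above the mean of all tested compounds plus 3 SD, set per screening campaign, cut at about 17% in these data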;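 note: 0% = plate median of test compound wells and 100% = 1 µM Z-Phe-Ala-diazomethylketone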
# PAFAH1B3 inh = inhibitors of human PAFAH1B3; Q15102; recombinant PAFAH1B3, FP-rhodamine probe, fluorescence polarization; inhibition, % at 3.39 µM; hit rate 0.28% among 340,000; AID 492972;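 active = inhibition above the screen-wide average of all tested compounds plus 3 SD, cut at about 25% in these data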;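 note: 0% = enzyme with DMSO only and 100% = wells lacking PAFAH1B3 protein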
# PAFAH2 inh = PAFAH2 (human) inhibition; hit rate 0.99% among 340,000; AID 492956; recombinant PAFAH2, FP-rhodamine activity probe, fluorescence polarization; Q99487; inhibition, % at 3.39 µM;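 active = inhibition above the mean over all tested compounds plus 3 SD, cut at about 30% in these data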;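 note: inhibitors block probe labeling of enzyme so polarization drops; 0% = enzyme with DMSO and 100% = wells lacking PAFAH2 protein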
# pPAFAH inh = inhibitors of human plasma PAF acetylhydrolase (pPAFAH) | recombinant pPAFAH, FP-rhodamine probe fluorescence polarization | inhibition, % at 3.39 µM | hit rate 1.5% among 330,000;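 active = inhibition above the mean inhibition across the screen plus 3 SD, cut at about 25% in these data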;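 note: inhibitors block binding of the rhodamine activity-based probe so polarization drops; 0% = enzyme with DMSO and 100% = wells lacking pPAFAH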
# PAFAH1B2 inh = PAFAH1B2 (human) inhibition. P68402. recombinant PAFAH1B2, FP-rhodamine activity probe, fluorescence polarization. inhibition, % at 3.39 µM. hit rate 1.2% among 340,000;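 active = inhibition above the mean of all tested compounds plus 3 SD, cut at about 24% in these data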;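 note: 0% = enzyme with DMSO and 100% = wells lacking PAFAH1B2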
# An asterisk follows results filed as active; / = no result given.
SMILES,PP5 primary,CTSL1 counter,PAFAH1B3 inh,PAFAH2 inh,pPAFAH inh,PAFAH1B2 inh
COc1ccc(/C=C(/NC(=O)c2ccccc2)C(=O)N2CCOCC2)cc1OC,3,19*,7,3,-4,-1
Nc1nc(-c2ccc(NC(=O)c3ccco3)cc2)cs1,1,1,8,11,4,5
COc1ccc(Cl)cc1NC(=O)CC1CCCC1,1,-3,1,6,-2,4
O=C1C(Nc2cccc(O)c2)=C(N2CCCCC2)C(=O)c2ccccc21,8,86*,66*,60*,17,25*
O=C(NC(=S)NCCc1ccccn1)c1ccco1,2,-2,6,5,-1,2
Cc1ccc(-n2c(O)c(/C=N/Nc3ccc(S(=O)(=O)N4CCOCC4)cc3[N+](=O)[O-])c3ccccc3c2=O)c(C)c1,2,2,18,34*,2,64*
Cc1ccc(NS(=O)(=O)c2ccc(NC(=O)c3ccccc3C(=O)O)cc2)c(C)c1,2,1,4,4,34*,11
CCC1(c2ccccc2)NC(=O)N(CC(=O)Nc2cccnc2Cl)C1=O (configuration not stated),-1,/,1,5,4,0
O=C(O)c1ccc(Nc2nc(-c3ccccc3)cs2)cc1,3,-1,8,14,8,25*
O=C1OC(=O)C2C3CCC(O3)C12 (configuration not stated),67*,0,/,/,8,/
O=C(NCCc1ccc(Cl)cc1)C1CCCN1C(=O)Nc1ccccc1 (configuration not stated),2,0,8,2,1,26*
O=C(NCc1cccnc1)c1ccc(S(=O)(=O)Nc2ccccc2)cc1,-2,6,6,2,24,4
O=C(O)CN1C(=O)/C(=C\c2cc([N+](=O)[O-])ccc2OCc2ccccc2Cl)SC1=S,-3,3,12,25,45*,7
CCOC(=O)C1Nc2ccccc2C2C(O)C(O)CC12 (configuration not stated),0,-2,38*,13,18,14
CC(C)CC(NS(=O)(=O)c1ccc2c(c1)oc(=O)n2C)C(=O)N1CC=C(c2ccccc2)CC1 (configuration not stated),0,77*,6,0,4,6
O=[N+]([O-])c1cc(-c2csc(NCCc3nc4cc(C(F)(F)F)ccc4n3CCCO)n2)ccc1Cl,4,3,-1,-4,13,32*
Cc1ccc(SCC(=O)OCC(=O)NCc2cccs2)cc1,0,-4,5,3,24,28*
O=C(COC(=O)C1CCN(S(=O)(=O)c2ccccc2)CC1)NCCc1ccccc1,1,/,2,3,18,9
CCn1ccnc1CN(C)C(=O)C1CCC(=O)N(Cc2cccc(F)c2)C1 (configuration not stated),-5,0,4,0,-5,-5
COc1ccc(C(C)=NNc2ccc([N+](=O)[O-])cc2S(=O)(=O)Nc2ccccc2C(=O)O)c(OC)c1,/,/,-7,12,31*,-5
CC(=O)Nc1c(Br)cc2c(c1Br)C(=O)c1ccccc1-2,/,/,5,3,/,7
Oc1ccc(O)c(/C(=N/Nc2ccccc2)c2ccccc2)c1,2,1,/,/,44*,/
COc1cccc(CCc2nnc(N)s2)c1,0,-5,7,-1,5,7
Cc1ccc(N(CCC#N)C(=O)COC(=O)C2=COCCO2)cc1,-1,-5,9,3,4,0
Fc1c(F)c(-n2nnc3ccccc32)c(F)c(F)c1Cl,3,2,-2,4,2,5
SMILES,PP5 primary,CTSL1 counter,PAFAH1B3 inh,PAFAH2 inh,pPAFAH inh,PAFAH1B2 inh
Nc1cc(CN2C(=O)c3ccccc3C2=O)cc(Cl)c1O,3,25*,3,7,8,6
COc1ccccc1OCCC(=O)OCC(=O)Nc1ncc(Cl)cc1Cl,0,-10,0,15,26*,0
COc1ccc(Cl)cc1C(=O)Nc1ccc(NC(C)=O)cc1,-7,13,8,5,-2,-5
COc1ccc(CN2[C@@H](CC(C)=O)c3cc(C(F)(F)F)ccc3S2(=O)=O)cc1,4,17*,-2,4,3,4
COc1ccc(NS(=O)(=O)c2ccc(N3CCCC3)c(NC(=S)Nc3cccc(S(=O)(=O)N(C)C)c3)c2)cc1,2,5,/,/,33*,/
Cc1ccc2sc(N(CCCN(C)C)C(=O)CCS(=O)(=O)c3ccccc3)nc2c1C,0,40*,10,-4,2,-3
Cc1ccc(CCNC(=O)c2cc(S(=O)(=O)N3CCOCC3)cn2C)cc1,0,67*,11,6,0,9
COC(=O)c1ccccc1S(=O)(=O)NNC(=O)c1nn(C)c(=O)c2ccccc12,/,/,5,-6,1,2
Cc1ccc2oc(=O)c3cnn(CC(=O)N(CCC(C)C)Cc4ccco4)c3c2c1,-2,7,0,15,7,2
CCCCn1c(N)c(N(CC(C)C)C(=O)CN2C(=O)c3ccccc3C2=O)c(=O)[nH]c1=O,-3,4,7,-1,4,0
CCC(=O)Nc1ccc(-c2ccc(NC(=O)CC)c(OC)c2)cc1OC,-2,-1,2,-2,6,6
CSc1ccc(/C=C/C(=O)OCC(=O)N2CCN(S(=O)(=O)c3ccc(C)cc3C)CC2)cc1,4,/,-5,-11,7,-5
CC(C)c1cccc(C(C)C)c1NC(=O)CN1C(=O)NC2(CCCCCCC2)C1=O,1,/,10,5,1,-5
O=C(CSc1ccc2nnc(-c3ccccn3)n2n1)Nc1ccc(F)cc1,4,50*,6,15,2,2
Cc1cc(C)n(-c2nc(Nc3ccccc3)nc(-n3nc(C)cc3C)n2)n1,2,-3,1,-1,0,0
COC(=O)CCCC1=CC2=CC(=O)C(C)(OC(=O)CCc3ccccc3)C(=O)C2=CO1 (configuration not stated),-1,4,-6,4,25,-6
COc1ccccc1NC(=O)CC(c1ccc(F)cc1)c1ccco1 (configuration not stated),1,21*,-1,0,-2,3
O=C(Nc1ccccc1)c1cn(CCBr)cn1,0,-2,13,-6,2,3
O=C(O)c1ccc(N=N/C(=N\Nc2ccc(C(=O)O)cc2)c2ccccc2)cc1,0,3,-2,6,27*,3
O=C(c1cnn2c(-c3ccccc3)cc(-c3ccccc3)nc12)N1CCN(Cc2ccccc2)CC1,1,1,2,0,7,3
NCCCC[C@H]1NC(=O)[C@H](CCC(=O)O)NC(=O)c2cc([N+](=O)[O-])cc(I)c2OCC[C@@H](C(N)=O)NC1=O,1,1,/,/,33*,/
O=Cc1c(-c2ccc(Cl)cc2)oc2ccc(O)cc12,2,-2,/,/,16,/
